Screening results: PubChem BioAssay, National Center for Advancing Translational Sciences (NCATS)
Pol kappa inh: DNA polymerase kappa (human) inhibition; 400,000 tested, 0.53% active; Potency, µM (top dose mostly 107 µM), hits mostly inhibitors; AID 588579; purified Pol kappa, fluorescent DNA synthesis assay, 10 min
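Readout: fluorescence, taken kinetically at 0 and 10 min. Conditions: 10 nM Pol kappa, 15 min RT compound preincubation, 50 nM substrate final. Controls: enzyme-free buffer wells.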
Pol iota inh: blocks human DNA polymerase iota activity. Q9UNA4. Pol iota fluorescent replication assay, 10 min. Potency, µM (titrated, usually from 115 µM), actives largely listed as inhibitors. 390,000 tested, 1% active. AID 588590
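Fluorescent replication assay read twice, at 0 min and 10 min after adding 50 nM (final) substrate. Enzyme (10 nM) and compounds were first incubated 15 min at room temperature; enzyme-free buffer wells were negative controls.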
WRN inhibitor: blocks human WRN helicase; Potency, µM (top dose mostly 114 µM), actives largely listed as inhibitors; Q14191; WRN helicase unwinding, fluorescent forked duplex, kinetic; AID 651768; 360,000 tested, 0.46% active; also: nearly all actives have a fitted effect of over 55% in size
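Screening of the MLSMR collection measured strand separation of a quenched forked DNA duplex (100 nM) by 20 nM WRN with 2 mM ATP, all final. Compounds were preincubated with enzyme 15 min at room temperature.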
L3MBTL1 inh: inhibitors of human L3MBTL1; 230,000 tested, 0.66% active; AID 485360; AlphaScreen L3MBTL1–H3K9me1 peptide binding; Potency, µM (titrated, usually from 57.1 µM), usual class: inhibitors; also: nearly all actives have a fitted effect of over 60% in size
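AlphaScreen assay: L3MBTL1 (50 nM final) was preincubated 30 min at room temperature with biotinylated H3(1-15)K9me1 peptide (75 nM final), then 30 min with library compounds; streptavidin donor and nickel chelate acceptor beads (10 ug/mL final) added, 30 min dark.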
Pol eta inh: blocks human DNA polymerase eta activity; Potency, µM (doses to about 114 µM), hits mostly inhibitors; Q9Y253; 390,000 tested, 1.2% active; recombinant Pol eta, fluorescent DNA replication assay
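Pol eta (10 nM) was preincubated with compounds for 15 min at room temperature, after which fluorescent replication substrate (50 nM final) was added to start the reaction. Fluorescence was read kinetically at 0 and 10 min.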
Pol beta inh: inhibitors of human DNA polymerase beta. P06746. Pol beta primer extension/strand displacement, fluorescence kinetic. Potency, µM (top dose mostly 114 µM), most hits filed as inhibitors. 340,000 tested, 1.3% active. AID 485314
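Human Pol beta at 10 nM; strand-displacement substrate 50 nM final. Compound exposure 15 min at room temperature before start, reaction 10 min at room temperature.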
PGK validate: blocks T. brucei phosphoglycerate kinase. shares compounds with Pol kappa inh. TbPGK coupled GAPDH assay, Kinase-Glo luminescence. AID 686980. 500 tested, 79% active. Potency, µM (titrated, usually from 57.5 µM), hits mostly inhibitors; also: nearly all actives have a fitted effect of over 65% in size
POLI cherry-pick: Confirm cherry-picked inhibitors of human polymerase iota. Pol iota primer extension, TAMRA/BHQ fluorescence. Potency, µM, most hits filed as inhibitors. AID 720496. shares compounds with Pol kappa inh. 1,500 tested, 77% active
Each line names hits and unclear results; the compound was inactive in the other large screens (follow-up assays come after a bar, where shown). An excerpt weighted towards active compounds, which were near 2.5% of everything screened. Calls follow the shape of the dose curve; as a rule, active = well fitted curve in the direction sought with a large enough effect; inconclusive = small, poorly fitted or top-dose-only effect, or another doubt; inactive = no such curve, though single readings can be large; an effect the other way counts as inactive or inconclusive.

COc1ccccc1-c1nc(-c2ccccn2)no1	none (no result: L3MBTL1 inh) | PGK validate 18µM
CCCCN(Cc1ccccc1)C(=O)C1CCC(=O)N(CCc2ccccn2)C1 (stereo not given)	none (no result: L3MBTL1 inh)
CCCCn1c(N)c(N(CCOC)C(=O)COC(=O)/C=C/c2ccc(Br)cc2)c(=O)[nH]c1=O	none (no result: L3MBTL1 inh)
O=C(Cc1cccs1)N=Nc1c(O)[nH]c2ccccc12	none (no result: L3MBTL1 inh)
CSc1ccccc1C(=O)OCC(=O)Nc1cccnc1Cl	WRN inhibitor inconclusive (no result: Pol beta inh)
COc1ccc(C=C2NC(=S)NC2=O)cc1	none (no result: L3MBTL1 inh, Pol beta inh)
COc1ccc(OC)c(S(=O)(=O)N2Cc3ccccc3CC2C(=O)O)c1 (stereo not given)	none
COc1cc(O)c(C(CC(=O)N2CCCC(C)C2)c2ccc3c(c2)OCO3)c(OC)c1 (stereo not given)	none (no result: L3MBTL1 inh)
O=C(CCN1C(=O)/C(=C/c2ccc(Cl)cc2)SC1=S)Nc1cccc(C(=O)O)c1	WRN inhibitor 56µM, Pol eta inh 89µM (no result: L3MBTL1 inh) | POLI cherry-pick inconclusive
COC(=O)c1sccc1NC(=O)Nc1ccc(F)cc1	none (no result: L3MBTL1 inh) | PGK validate 13µM
O=C1c2cccc3cc([N+](=O)[O-])cc(c23)C(=O)N1CCN1CCCC1	Pol kappa inh 79µM, Pol iota inh 20µM, Pol beta inh 14µM (no result: L3MBTL1 inh) | POLI cherry-pick 19
COc1ccccc1NS(=O)(=O)c1cccc(NC(=O)C2CC(=O)N(Cc3ccccc3)C2)c1 (stereo not given)	none
COc1cccc(CN2CCN(Cc3c(C)nn(C(C)C)c3C)CC2CCO)c1 (stereo not given)	none
c1ccc2nc(-c3nc4ccccc4o3)ccc2c1	WRN inhibitor inconclusive | PGK validate 18µM
CCOc1ccc(/C=C2/SC(=S)N(CCC(=O)Nc3ccc(C(=O)O)cc3)C2=O)cc1	Pol iota inh inconclusive, Pol eta inh 8.9µM (no result: L3MBTL1 inh) | POLI cherry-pick 21
CC1=C(C(=O)Nc2cccnc2)C(c2cccc(O)c2)n2nc(SCc3ccccc3)nc2N1 (stereo not given)	Pol iota inh 79µM, Pol eta inh inconclusive (no result: WRN inhibitor, L3MBTL1 inh) | POLI cherry-pick inconclusive
Nc1ccc(Br)c2c1C(=O)c1ccccc1C2=O	Pol iota inh inconclusive, L3MBTL1 inh inconclusive, Pol eta inh inconclusive, Pol beta inh inconclusive
CC(=O)N1CCc2c(sc(NC(=O)CSc3ccc(F)cc3)c2-c2nc3ccccc3s2)C1	none (no result: WRN inhibitor, L3MBTL1 inh)
COc1ccc(-c2cc(-c3ccccc3)c(C#N)c(SCC(=O)O)n2)cc1	none (no result: L3MBTL1 inh, Pol beta inh)
Cc1ccc(S(=O)(=O)NN2C(=O)/C(=C/c3ccccn3)SC2=S)cc1	none
COc1cc(OC)c(OC)cc1/C=C/c1cc(C(F)(F)F)[nH]c(=O)n1	none
C/C(=N\NC(=O)Cc1csc(N2CCOCC2)n1)c1ccccc1	none (no result: L3MBTL1 inh)
CCOc1ccc2nc(NC(=O)c3ccoc3C)sc2c1	Pol iota inh inconclusive | PGK validate 6.5µM
NC(=O)N/N=C/c1coc2ccc3ccccc3c2c1=O	none
Cc1ccc(NC(=O)CSc2nc3ccccc3c3nc(CCn4c(C)nc5ccccc54)nn23)cc1F	Pol iota inh 79µM, Pol eta inh inconclusive, Pol beta inh inconclusive (no result: WRN inhibitor, L3MBTL1 inh) | POLI cherry-pick inconclusive
C[C@@H]1O[C@@H](O[C@@H]2[C@@H](O)[C@H](OCCc3ccc(O)c(O)c3)O[C@H](CO)[C@H]2OC(=O)/C=C/c2ccc(O)c(O)c2)[C@H](O)[C@H](O)[C@H]1O	Pol kappa inh 22µM, Pol iota inh inconclusive, L3MBTL1 inh inconclusive (no result: Pol beta inh) | POLI cherry-pick 21
C=CCN1C=C2C(=O)C(C)(OC(=O)c3cnc4ccccc4n3)C(=O)C=C2C=C1/C=C/COC (stereo not given)	Pol kappa inh inconclusive, Pol iota inh inconclusive, Pol eta inh 25µM (no result: L3MBTL1 inh, Pol beta inh) | POLI cherry-pick inconclusive
O=C(O)CCCCN1C(=O)/C(=C\c2ccc(OCc3ccccc3)c(OCc3ccccc3)c2)SC1=S	Pol kappa inh inconclusive, Pol iota inh inconclusive, Pol eta inh 20µM, Pol beta inh 45µM (no result: L3MBTL1 inh) | POLI cherry-pick 42
